Inconclusive results are not listed. Where a structure was tested more than once in an assay, its records may differ in their call. Calls of active or inactive are those of the source. How the source made its calls: active means hit-call score of the fitted dose curve at least 0.9, where 1 is the maximum; inconclusive means response in the unintended direction; inactive means score below 0.9.
Experiments:
[1] = biological target: rat CYP2C11, Cyp2c11 (gene 29277) (UniProt P08683); experiment: NVS_ADME_rCYP2C11: NovaScreen (NVS) CYP450-related Enzyme Activity (ADME) Assay for rat CYP2C11 (AID 2283118)
Sequence of rat CYP2C11, Cyp2c11 (gene 29277) (P08683 whole entry, looked up): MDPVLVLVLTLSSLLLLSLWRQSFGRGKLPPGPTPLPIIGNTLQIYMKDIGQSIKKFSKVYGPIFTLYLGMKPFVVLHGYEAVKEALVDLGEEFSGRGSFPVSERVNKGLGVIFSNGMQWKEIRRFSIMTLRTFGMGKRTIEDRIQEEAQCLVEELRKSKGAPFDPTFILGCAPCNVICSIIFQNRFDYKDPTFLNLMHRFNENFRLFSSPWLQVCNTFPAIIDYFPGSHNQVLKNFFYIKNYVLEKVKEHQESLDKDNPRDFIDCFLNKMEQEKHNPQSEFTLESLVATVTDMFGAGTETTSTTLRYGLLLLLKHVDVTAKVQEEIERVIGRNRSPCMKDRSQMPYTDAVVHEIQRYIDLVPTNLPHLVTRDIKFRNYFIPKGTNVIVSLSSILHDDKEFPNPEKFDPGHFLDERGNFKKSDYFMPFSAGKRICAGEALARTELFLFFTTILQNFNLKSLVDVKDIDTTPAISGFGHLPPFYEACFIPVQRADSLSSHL
Outline: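 Cell-free recombinant rat enzyme with fluorescent substrate; readout 0.33 h after dosing, loss of signal versus acetonitrile control. Initial duplicate single-point at 10 uM; actives rerun in concentration series.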

[2] = biological target: rat CYP2C12, Cyp2c12 (gene 25011) (UniProt P11510); experiment: NVS_ADME_rCYP2C12: NovaScreen (NVS) CYP450-related Enzyme Activity (ADME) Assay for rat CYP2C12 (AID 2283119)
Sequence of rat CYP2C12, Cyp2c12 (gene 25011) (P11510 whole entry, looked up): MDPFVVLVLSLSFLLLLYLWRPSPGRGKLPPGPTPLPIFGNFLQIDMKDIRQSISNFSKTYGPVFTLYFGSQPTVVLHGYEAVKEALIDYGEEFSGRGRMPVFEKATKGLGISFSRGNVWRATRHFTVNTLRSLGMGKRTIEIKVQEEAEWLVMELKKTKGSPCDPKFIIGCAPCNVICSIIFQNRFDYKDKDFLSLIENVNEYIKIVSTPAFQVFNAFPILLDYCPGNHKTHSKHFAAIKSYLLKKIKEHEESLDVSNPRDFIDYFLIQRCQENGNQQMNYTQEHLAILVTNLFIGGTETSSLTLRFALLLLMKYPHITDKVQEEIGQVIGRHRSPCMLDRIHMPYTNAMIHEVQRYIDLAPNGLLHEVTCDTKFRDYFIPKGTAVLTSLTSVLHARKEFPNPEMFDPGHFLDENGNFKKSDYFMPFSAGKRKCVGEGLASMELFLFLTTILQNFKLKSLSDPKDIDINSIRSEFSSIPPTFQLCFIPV
Outline: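 Cell-free recombinant rat CYP2C12 activity read by fluorescence 0.5 h after dosing; loss of signal versus acetonitrile control. Primary screen in duplicate at 10 uM; actives then run in concentration-response format.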

rat CYP2C6, gene 293989 = experiment: NVS_ADME_rCYP2C6: NovaScreen (NVS) CYP450-related Enzyme Activity (ADME) Assay for rat CYP2C6 (AID 2283120)
Outline: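 Cell-free recombinant rat CYP2C6 with fluorogenic substrate, read by fluorescence 1 h after dosing; acetonitrile as negative control. Primary screen at 10 uM in duplicate, actives then in concentration-response up to 20 uM.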

[3] = biological target: human Acetylcholinesterase (AChE), ACHE (gene 43) (UniProt P22303); experiment: NVS_ENZ_hAChE: NovaScreen (NVS) Enzymatic Assay for human Acetylcholinesterase (AChE) (AID 2283129)
Sequence of human Acetylcholinesterase (AChE), ACHE (gene 43) (P22303 whole entry, looked up): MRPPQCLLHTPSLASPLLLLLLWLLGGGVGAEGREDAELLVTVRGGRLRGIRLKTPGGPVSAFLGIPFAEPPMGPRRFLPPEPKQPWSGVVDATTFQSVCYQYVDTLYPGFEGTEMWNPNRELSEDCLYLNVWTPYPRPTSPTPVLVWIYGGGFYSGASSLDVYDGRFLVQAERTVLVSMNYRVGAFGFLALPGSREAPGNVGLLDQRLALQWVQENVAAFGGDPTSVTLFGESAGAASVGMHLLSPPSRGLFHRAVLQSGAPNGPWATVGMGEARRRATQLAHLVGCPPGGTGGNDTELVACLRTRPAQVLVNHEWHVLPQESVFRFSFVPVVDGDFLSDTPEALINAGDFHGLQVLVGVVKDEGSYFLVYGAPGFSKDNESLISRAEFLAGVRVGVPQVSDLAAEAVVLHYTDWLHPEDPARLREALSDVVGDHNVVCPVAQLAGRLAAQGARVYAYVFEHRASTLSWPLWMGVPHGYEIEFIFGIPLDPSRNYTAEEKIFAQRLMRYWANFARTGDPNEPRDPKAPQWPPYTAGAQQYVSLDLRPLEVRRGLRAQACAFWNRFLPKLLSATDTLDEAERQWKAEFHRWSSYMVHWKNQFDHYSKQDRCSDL
Outline: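 Cell-free colorimetric enzyme-activity assay; compounds read 0.33 hour after dosing, loss of signal vs DMSO baseline. Primary screen in duplicate at 25 uM single concentration, with active compounds retested in concentration series.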

[4] = biological target: human AKT serine/threonine Kinase 2 (AKT2), AKT2 (gene 208) (UniProt P31751); experiment: NVS_ENZ_hAKT2: NovaScreen (NVS) Enzymatic Assay for human AKT serine/threonine Kinase 2 (AKT2) (AID 2283141)
Outline: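 Cell-free fluorescence/electrophoretic mobility shift readout of recombinant human AKT2 activity, 1 h after chemical dosing. Duplicate primary screen at 25 uM, then singleton concentration-response up to 50 uM; loss of signal versus DMSO baseline.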

CDK2 (gene 1017) = CDK2 (gene 1017) (UniProt P24941); experiment: NVS_ENZ_hCDK2: NovaScreen (NVS) Enzymatic Assay for human Cyclin-Cependent Kinase 2 (CDK2) (AID 2283144)
Outline: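 Cell-free recombinant human CDK2 with fluorescent substrate, product separated by electrophoretic mobility shift; 1 hr read. Primary screen at 25 uM in duplicate, actives retested in concentration-response up to 50 uM; loss of signal versus DMSO.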

rat CYP3A1, gene 25642 = experiment: NVS_ADME_rCYP3A1: NovaScreen (NVS) CYP450-related Enzyme Activity (ADME) Assay for rat CYP3A1 (AID 2283126)
Outline: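 Cell-free recombinant CYP assay with fluorescent substrate, read 0.5 h after dosing. Screened at 10 uM in duplicate, hits at up to 20 uM in concentration-response; loss of signal versus acetonitrile baseline.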

[5] = biological target: human AMP-activated Protein Kinase, alpha 1 (AMPKa1), PRKAA1 (gene 5562) (UniProt Q13131); experiment: NVS_ENZ_hAMPKa1: NovaScreen (NVS) Enzymatic Assay for human AMP-activated Protein Kinase, alpha 1 (AMPKa1) (AID 2283130)
Outline: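 Recombinant human AMPKα1 activity was measured cell-free by fluorescent substrate conversion with electrophoretic mobility-shift separation, 1 h after dosing. Duplicate single-point screening was at 25 uM; actives (≥30% inhibition) were retested in concentration-response up to 50 uM.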

[6] = biological target: human Caspase 5 (CASP5), CASP5 (gene 838) (UniProt P51878); experiment: NVS_ENZ_hCASP5: NovaScreen (NVS) Enzymatic Assay for human Caspase 5 (CASP5) (AID 2283137)
Sequence of human Caspase 5 (CASP5), CASP5 (gene 838) (P51878 whole entry, looked up): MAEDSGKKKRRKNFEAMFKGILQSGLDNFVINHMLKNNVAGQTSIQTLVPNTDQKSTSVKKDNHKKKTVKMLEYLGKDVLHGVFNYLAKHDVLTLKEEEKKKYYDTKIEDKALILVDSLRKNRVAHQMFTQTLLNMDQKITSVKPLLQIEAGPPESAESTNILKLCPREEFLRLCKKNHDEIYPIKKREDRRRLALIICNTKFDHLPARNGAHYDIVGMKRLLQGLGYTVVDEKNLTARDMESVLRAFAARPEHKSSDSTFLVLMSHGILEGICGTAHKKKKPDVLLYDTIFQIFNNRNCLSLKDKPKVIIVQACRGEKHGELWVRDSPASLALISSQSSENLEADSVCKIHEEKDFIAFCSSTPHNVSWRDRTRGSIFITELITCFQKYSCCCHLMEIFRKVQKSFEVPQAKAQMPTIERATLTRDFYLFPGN
Outline: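 Cell-free protease assay with bacterially expressed CASP5 and a fluorescent substrate, measured at 2 h. Values fitted relative to DMSO as baseline, from concentration-response series topping at 50 uM.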

[7] = biological target: human AKT serine/threonine Kinase 1 (AKT1), AKT1 (gene 207) (UniProt P31749); experiment: NVS_ENZ_hAKT1: NovaScreen (NVS) Enzymatic Assay for human AKT serine/threonine Kinase 1 (AKT1) (AID 2283138)
Sequence of human AKT serine/threonine Kinase 1 (AKT1), AKT1 (gene 207) (P31749 whole entry, looked up): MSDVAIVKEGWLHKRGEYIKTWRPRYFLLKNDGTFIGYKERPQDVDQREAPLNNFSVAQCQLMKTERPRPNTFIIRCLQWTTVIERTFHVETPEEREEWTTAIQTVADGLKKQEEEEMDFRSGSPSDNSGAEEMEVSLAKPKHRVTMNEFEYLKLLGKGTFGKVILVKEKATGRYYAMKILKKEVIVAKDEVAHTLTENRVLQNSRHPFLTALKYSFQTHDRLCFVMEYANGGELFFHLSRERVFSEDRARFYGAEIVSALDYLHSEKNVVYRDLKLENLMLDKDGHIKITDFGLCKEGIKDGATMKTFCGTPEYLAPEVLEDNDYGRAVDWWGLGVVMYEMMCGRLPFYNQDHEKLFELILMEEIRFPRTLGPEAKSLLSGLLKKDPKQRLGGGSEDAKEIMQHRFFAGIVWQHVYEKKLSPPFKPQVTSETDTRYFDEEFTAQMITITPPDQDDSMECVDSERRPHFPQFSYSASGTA
Outline: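 Signal loss relative to DMSO, measured by fluorescence after electrophoretic separation of substrate and product, indicates inhibition of recombinant enzyme. Readings at 1 h; screening at 25 uM, follow-up curves up to 50 uM.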

[8] = biological target: human Caspase 4 (CASP4), CASP4 (gene 837) (UniProt P49662); experiment: NVS_ENZ_hCASP4: NovaScreen (NVS) Enzymatic Assay for human Caspase 4 (CASP4) (AID 2283143)
Sequence of human Caspase 4 (CASP4), CASP4 (gene 837) (P49662 whole entry, looked up): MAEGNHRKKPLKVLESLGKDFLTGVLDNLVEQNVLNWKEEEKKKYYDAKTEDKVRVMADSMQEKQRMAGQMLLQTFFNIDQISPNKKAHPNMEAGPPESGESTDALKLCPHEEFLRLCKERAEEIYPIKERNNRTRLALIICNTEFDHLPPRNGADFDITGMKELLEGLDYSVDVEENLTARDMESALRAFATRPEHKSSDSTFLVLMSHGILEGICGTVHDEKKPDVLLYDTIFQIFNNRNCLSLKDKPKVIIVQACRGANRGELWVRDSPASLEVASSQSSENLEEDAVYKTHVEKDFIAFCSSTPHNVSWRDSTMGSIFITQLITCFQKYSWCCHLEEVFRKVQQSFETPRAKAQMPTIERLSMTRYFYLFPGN
Outline: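 The cell-free assay used E. coli-expressed enzyme with a fluorogenic substrate, read 2 h after dosing. Signal loss was scored versus DMSO. Screening was in duplicate at 25 uM, then singleton concentration-response up to 50 uM.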

[9] = biological target: human Acid Phosphatase 1 (ACP1), ACP1 (gene 52) (UniProt P24666); experiment: NVS_ENZ_hACP1: NovaScreen (NVS) Enzymatic Assay for human Acid Phosphatase 1 (ACP1) (AID 2283136)
Outline: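 Recombinant enzyme expressed in Sf9 cells, tested cell-free; activity read by fluorescence with electrophoretic mobility shift separation of substrate and product, 1.5 h after dosing. Primary screen in duplicate at 25 uM, actives then run in concentration series; loss of signal versus DMSO.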

[10] = biological target: rat CYP2A2, Cyp2a2 (gene 24895) (UniProt P15149); experiment: NVS_ADME_rCYP2A2: NovaScreen (NVS) CYP450-related Enzyme Activity (ADME) Assay for rat CYP2A2 (AID 2283116)
Sequence of rat CYP2A2, Cyp2a2 (gene 24895) (P15149 whole entry, looked up): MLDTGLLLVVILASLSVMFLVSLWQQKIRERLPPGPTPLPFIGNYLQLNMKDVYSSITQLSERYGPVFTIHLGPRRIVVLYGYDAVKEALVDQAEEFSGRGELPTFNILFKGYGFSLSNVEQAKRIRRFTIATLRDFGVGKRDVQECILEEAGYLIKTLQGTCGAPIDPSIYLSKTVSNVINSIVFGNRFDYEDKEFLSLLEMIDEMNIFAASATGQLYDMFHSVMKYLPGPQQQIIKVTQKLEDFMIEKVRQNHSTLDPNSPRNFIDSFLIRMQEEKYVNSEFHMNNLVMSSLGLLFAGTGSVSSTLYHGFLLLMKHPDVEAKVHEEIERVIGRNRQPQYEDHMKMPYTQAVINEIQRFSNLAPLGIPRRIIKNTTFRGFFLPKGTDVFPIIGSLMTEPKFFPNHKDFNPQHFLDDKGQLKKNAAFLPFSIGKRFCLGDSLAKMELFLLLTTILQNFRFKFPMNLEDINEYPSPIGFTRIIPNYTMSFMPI
Outline: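 Cell-free recombinant rat CYP2A2 activity with fluorogenic substrate, fluorescence read 0.2 h after dosing. Chemicals screened at 10 uM in duplicate, hits then run in concentration-response up to 20 uM; signal loss versus acetonitrile baseline.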

[11] = biological target: rat CYP2C13, Cyp2c13 (gene 171521) (UniProt P20814); experiment: NVS_ADME_rCYP2C13: NovaScreen (NVS) CYP450-related Enzyme Activity (ADME) Assay for rat CYP2C13 (AID 2283121)
Sequence of rat CYP2C13, Cyp2c13 (gene 171521) (P20814 whole entry, looked up): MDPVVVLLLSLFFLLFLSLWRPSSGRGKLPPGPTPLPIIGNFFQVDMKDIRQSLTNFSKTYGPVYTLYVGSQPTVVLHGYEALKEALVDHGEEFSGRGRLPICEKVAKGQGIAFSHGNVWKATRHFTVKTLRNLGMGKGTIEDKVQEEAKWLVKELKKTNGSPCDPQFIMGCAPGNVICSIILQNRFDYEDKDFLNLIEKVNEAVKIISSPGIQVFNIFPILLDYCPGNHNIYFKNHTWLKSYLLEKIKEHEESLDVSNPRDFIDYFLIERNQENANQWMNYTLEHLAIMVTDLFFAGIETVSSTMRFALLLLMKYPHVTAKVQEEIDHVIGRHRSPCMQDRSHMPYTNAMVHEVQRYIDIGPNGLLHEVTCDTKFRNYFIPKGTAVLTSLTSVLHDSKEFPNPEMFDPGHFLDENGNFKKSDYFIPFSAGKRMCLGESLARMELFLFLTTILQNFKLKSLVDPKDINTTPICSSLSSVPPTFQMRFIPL
Outline: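 Recombinant rat CYP2C13 with fluorogenic substrate, 0.75 h cell-free incubation; primary screen in duplicate at 10 uM, actives followed in concentration series. Fluorescence loss relative to acetonitrile control indicates inhibition.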

[12] = biological target: human Beta-secretase (BACE), BACE1 (gene 23621) (UniProt P56817); experiment: NVS_ENZ_hBACE: NovaScreen (NVS) Enzymatic Assay for human Beta-secretase (BACE) (AID 2283140);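 further: hits are inhibitors that reduce fluorescent substrate signal versus DMSO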
Sequence of human Beta-secretase (BACE), BACE1 (gene 23621) (P56817 whole entry, looked up): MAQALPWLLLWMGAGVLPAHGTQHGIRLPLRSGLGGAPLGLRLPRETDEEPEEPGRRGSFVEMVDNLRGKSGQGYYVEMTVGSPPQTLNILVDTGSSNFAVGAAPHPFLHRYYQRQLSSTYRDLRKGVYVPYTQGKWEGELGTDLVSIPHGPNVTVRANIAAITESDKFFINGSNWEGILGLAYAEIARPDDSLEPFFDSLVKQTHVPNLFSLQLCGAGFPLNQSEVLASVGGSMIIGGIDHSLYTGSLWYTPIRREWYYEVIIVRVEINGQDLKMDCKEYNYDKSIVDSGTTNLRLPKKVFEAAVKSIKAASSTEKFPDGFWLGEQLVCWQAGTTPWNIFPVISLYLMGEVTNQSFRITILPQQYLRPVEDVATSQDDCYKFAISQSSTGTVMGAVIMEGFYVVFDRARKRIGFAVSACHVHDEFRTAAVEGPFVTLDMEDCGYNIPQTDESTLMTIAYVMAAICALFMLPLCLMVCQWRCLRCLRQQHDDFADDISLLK
Outline: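 Recombinant BACE1 (SF9 extract) incubated with compound and fluorescent substrate, 1 h. Plates carried positive and DMSO negative controls. Initial single dose 25 uM, duplicate; confirmation by concentration series.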

Caspase-3 (Homo sapiens) = Caspase-3 (Homo sapiens) (UniProt P42574); experiment: NVS_ENZ_hCASP3: NovaScreen (NVS) Enzymatic Assay for human Caspase 3 (CASP3) (AID 2283139)
Outline: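 Recombinant human caspase-3 from E. coli with a fluorogenic substrate, read by fluorescence 1 h after dosing. Primary screen in duplicate at 25 uM. Actives (for example ≥30% inhibition) rerun as concentration-response up to 50 uM.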

[13] = biological target: human Aurora Kinase A - serine/threonine-protein Kinase 6 (AurA), AURKA (gene 6790) (UniProt O14965); experiment: NVS_ENZ_hAurA: NovaScreen (NVS) Enzymatic Assay for human Aurora Kinase A - serine/threonine-protein Kinase 6 (AurA) (AID 2283142)
Outline: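 Cell-free enzymatic assay with human Aurora A, 1 hour after dosing. Fluorescent substrate turnover detected after electrophoretic mobility shift separation of substrate and product. Screened at 25 uM, actives retested in concentration-response up to 50 uM.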

[14] = biological target: human Caspase 8 (CASP8), CASP8 (gene 841) (UniProt Q14790); experiment: NVS_ENZ_hCASP8: NovaScreen (NVS) Enzymatic Assay for human Caspase 8 (CASP8) (AID 2283146)
Sequence of human Caspase 8 (CASP8), CASP8 (gene 841) (Q14790 whole entry, looked up): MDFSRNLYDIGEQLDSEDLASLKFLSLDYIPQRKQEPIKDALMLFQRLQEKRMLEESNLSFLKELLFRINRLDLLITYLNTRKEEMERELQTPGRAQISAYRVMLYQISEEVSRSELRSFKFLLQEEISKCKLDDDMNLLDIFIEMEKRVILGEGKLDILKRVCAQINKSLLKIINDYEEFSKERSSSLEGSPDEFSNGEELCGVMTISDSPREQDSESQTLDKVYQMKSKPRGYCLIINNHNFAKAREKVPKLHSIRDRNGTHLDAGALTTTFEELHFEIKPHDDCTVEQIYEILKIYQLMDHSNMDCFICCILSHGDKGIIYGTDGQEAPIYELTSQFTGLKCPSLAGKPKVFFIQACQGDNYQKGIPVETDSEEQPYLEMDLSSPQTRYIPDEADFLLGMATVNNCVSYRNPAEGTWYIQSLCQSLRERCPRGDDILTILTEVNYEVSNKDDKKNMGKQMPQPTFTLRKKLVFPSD
Outline: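 E. coli-expressed enzyme was used in a cell-free fluorogenic substrate assay read 1 h after dosing. Loss of signal was scored relative to DMSO, and the primary screen was run in duplicate at 25 uM.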

Structure (SMILES): CS/C(C)=N/OC(=O)N(C)SN(C)C(=O)O/N=C(\C)SC
- AC50 [1]: 3660 nM (active)
- AC50 [2]: 1120 nM (active)
- AC50 (rat CYP2C6, gene 293989): 3630 nM (active)
- AC50 [3]: 4850 nM (active)
- outcome [4]: inactive

Structure (SMILES): COc1nc(C)nc(NC(=O)NS(=O)(=O)c2ccccc2Cl)n1
- outcome (CDK2 (gene 1017)): inactive

Structure (SMILES): CO/C=C(/C(=O)OC)c1ccccc1Oc1cc(Oc2ccccc2C#N)ncn1
- AC50 [1]: 2810 nM (active)
- AC50 (rat CYP2C6, gene 293989): 2120 nM (active)
- AC50 (rat CYP3A1, gene 25642): 5800 nM (active)
- outcome [5]: inactive
- outcome [6]: inactive
- AC50 [7]: 14700 nM (active)
- outcome [7]: inactive
- outcome [8]: inactive

Structure (SMILES): C=CCC1=C(C)[C@@H](OC(=O)[C@@H]2[C@@H](C=C(C)C)C2(C)C)CC1=O
- outcome [9]: inactive

Structure (SMILES): COC(=O)C=C(C)OP(=O)(OC)OC
- AC50 [3]: 6000 nM (active)

Structure (SMILES): N#CC(CCc1ccc(Cl)cc1)(Cn1cncn1)c1ccccc1 (stereo not given)
- AC50 [10]: 20 nM (active)
- AC50 [1]: 267 nM (active)
- AC50 [2]: 250 nM (active)
- AC50 (rat CYP2C6, gene 293989): 1440 nM (active)
- AC50 (rat CYP3A1, gene 25642): 449 nM (active)

Structure (SMILES): CN(C)C(=S)SSC(=S)N(C)C
- AC50 [2]: 1980 nM (active)
- AC50 (rat CYP2C6, gene 293989): 1280 nM (active)
- AC50 [11]: 991 nM (active)
- AC50 (rat CYP3A1, gene 25642): 3200 nM (active)
- AC50 [3]: 10600 nM (active)

Structure (SMILES): CC(C)C1(C)N=C(c2nc3ccccc3cc2C(=O)O)NC1=O (stereo not given)
- outcome [8]: inactive

Structure (SMILES): C=CCC1=C(C)C(OC(=O)C2C(C=C(C)C)C2(C)C)CC1=O (stereo not given)
- outcome [12]: inactive

Structure (SMILES): CCOP(=S)(OCC)SCn1c(=O)oc2cc(Cl)ccc21
- AC50 [10]: 10000 nM (active)
- AC50 [1]: 993 nM (active)
- AC50 [2]: 2170 nM (active)
- AC50 (rat CYP2C6, gene 293989): 336 nM (active)
- AC50 [11]: 2090 nM (active)
- AC50 (rat CYP3A1, gene 25642): 1160 nM (active)
- outcome [7]: inactive
- AC50 [12]: 14400 nM (active)

Structure (SMILES): COc1ccc(C(c2ccc(OC)cc2)C(Cl)(Cl)Cl)cc1
- outcome [10]: inactive
- outcome [1]: inactive
- outcome [2]: inactive
- AC50 (rat CYP2C6, gene 293989): 9600 nM (active)
- outcome [11]: inactive
- outcome (rat CYP3A1, gene 25642): inactive
- AC50 [6]: 25000 nM (active)
- AC50 [12]: 33900 nM (active)

Structure (SMILES): CC(Oc1ccc(Cl)cc1Cl)C(=O)O (stereo not given)
- outcome (Caspase-3 (Homo sapiens)): inactive

Structure (SMILES): N#Cc1cc(Br)c(O)c(Br)c1
- outcome [7]: inactive
- outcome [13]: inactive
- outcome [14]: inactive

Structure (SMILES): CC1COC(Cn2cncn2)(c2ccc(Oc3ccc(Cl)cc3)cc2Cl)O1 (stereo not given)
- AC50 [10]: 127 nM (active)
- AC50 [1]: 1730 nM (active)
- AC50 [2]: 1080 nM (active)
- AC50 (rat CYP2C6, gene 293989): 1560 nM (active)
- AC50 [11]: 1430 nM (active)
- AC50 (rat CYP3A1, gene 25642): 628 nM (active)
- outcome [7]: inactive

From PubChem BioAssay (EPA / NIEHS)
